High-throughput results deposited in PubChem by National Center for Advancing Translational Sciences (NCATS).
Sfp PPTase inh – inhibitors of Bacillus subtilis Sfp phosphopantetheinyl transferase; Biochemical Sfp PPTase activity, qHTS; Potency, µM, usual class: inhibitors; actives 3.5% (n = 310,000);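 further: the enzyme is Sfp with the accession as filed and its product quenches rhodamine fluorescence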
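Fluorescence-quenching assay with 15 nM Sfp, 5 uM rhodamine-CoA and 12.5 uM BHQ-2-labelled ybbR peptide in pH 7.6 Hepes/MgCl2 buffer. Enzyme was pre-incubated with compound for 15 min at room temperature. Rate was taken from the 30-min fluorescence change (525/598 nm).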
BAZ2B inh – BAZ2B (human) inhibition. Q9UIF8. AlphaScreen BAZ2B-H3K14Ac peptide displacement. Potency, µM (top dose mostly 114 µM), hits mostly inhibitors. actives 4.4% (n = 360,000). AID 504333; further: nearly all actives have a fitted effect of over 60% in size
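Complex of BAZ2B and biotin-H3K14Ac (50 nM apiece) forms over 30 min at RT, then faces library compounds up to 110 uM for another 30 min; AlphaScreen beads added, 20 min dark incubation, luminescence read.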
G9a inh – inhibitors of human histone lysine methyltransferase G9a; Q96KQ7; G9a H3K9 monomethylation, AlphaScreen, 2 h; Potency, µM (top dose mostly 102 µM), hits mostly inhibitors; actives 8.8% (n = 350,000); AID 504332; further: nearly all actives have a fitted effect of over 75% in size
Target sequence (Q96KQ7 913-1193 limits assumed): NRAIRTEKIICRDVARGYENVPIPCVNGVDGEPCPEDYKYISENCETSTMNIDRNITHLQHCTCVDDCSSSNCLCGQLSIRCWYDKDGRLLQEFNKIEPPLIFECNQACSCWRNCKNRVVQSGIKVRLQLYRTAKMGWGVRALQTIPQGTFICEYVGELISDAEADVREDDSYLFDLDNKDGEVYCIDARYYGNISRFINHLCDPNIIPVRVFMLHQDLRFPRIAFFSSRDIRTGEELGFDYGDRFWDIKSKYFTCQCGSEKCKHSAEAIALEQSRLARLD
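Step 1: enzyme (final 20 nM) with compound, 15 min RT. Step 2: substrate peptide 500 nM and SAM 20 uM, 2 h RT. Step 3: anti-H3K9me1 antibody and AlphaScreen beads, 10 min, then plate read.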
L3MBTL1 block – inhibitors of human L3MBTL1; AlphaScreen L3MBTL1–H3K9me1 peptide binding; Potency, µM (highest dose often 57.1 µM), actives largely listed as inhibitors; actives 0.66% (n = 230,000); further: nearly all actives have a fitted effect of over 60% in size
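First, the protein-peptide complex forms for 30 min at room temperature (L3MBTL1 50 nM, biotinylated H3K9me1 peptide 75 nM). Next, compounds are pin-transferred and incubated 30 min. Finally, AlphaScreen beads are added and read after 30 min.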
JMJD2A Tudor inh – JMJD2A Tudor domain (human) inhibition; O75164; actives 4.4% (n = 390,000); Potency, µM (doses to about 114 µM), usual class: inhibitors; AlphaScreen JMJD2A-Tudor / H3K4me3 peptide binding; AID 504339; further: nearly all actives have a fitted effect of over 50% in size
HP1b binding inh – blocks HP1-beta chromodomain binding to methylated histone tails; P83916; AlphaScreen HP1-beta / biotin-H3K9me3 peptide binding; Potency, µM (top dose mostly 114 µM), hits mostly inhibitors; actives 0.56% (n = 390,000); AID 540317; further: nearly all actives have a fitted effect of over 70% in size
Target sequence (P83916 whole entry, looked up): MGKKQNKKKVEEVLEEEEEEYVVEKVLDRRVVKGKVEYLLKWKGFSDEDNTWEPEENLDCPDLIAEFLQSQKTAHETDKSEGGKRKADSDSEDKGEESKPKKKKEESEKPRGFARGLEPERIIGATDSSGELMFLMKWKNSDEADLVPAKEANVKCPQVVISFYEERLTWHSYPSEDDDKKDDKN
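Compound inhibition of the preformed complex between 50 nM HP1-beta and 50 nM biotinylated H3K9me3 peptide was read by AlphaScreen. Buffer was PBS pH 7.4 with 0.01% Tween-20. Incubations ran 30 min at room temperature, with 10 ug/mL donor/acceptor beads.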
Each line names hits and unclear results; the compound was inactive in the other large screens. Compounds with a hit are over-represented: about 12% of the library has one in this group of screens. The call rests on the fitted dose curve; in most records, active means well fitted curve in the direction sought with a large enough effect; inconclusive means small, poorly fitted or top-dose-only effect, or another doubt; inactive means no such curve, though single readings can be large; an effect the other way counts as inactive or inconclusive.

Cc1cc(-c2nc(C)c(C(=O)NNS(=O)(=O)c3ccc(Cl)cc3Cl)s2)no1	G9a inh 40µM, JMJD2A Tudor inh inconclusive
O=S(=O)(N/N=C/c1ccc(Cl)cc1)c1ccc(Cc2ncc(C(F)(F)F)cc2Cl)s1	G9a inh 28µM, JMJD2A Tudor inh inconclusive (no result: L3MBTL1 block)
C=C1c2ccccc2O[C@H](C(=O)OCC)[C@@H]1CCC(C)C (tested in a mixture with another compound)	none (no result: BAZ2B inh, L3MBTL1 block, JMJD2A Tudor inh, HP1b binding inh)
Cc1ccc(NC(=S)N/C(=N/S(=O)(=O)c2ccccc2)c2ccccc2)cc1	Sfp PPTase inh inconclusive, G9a inh 12.6µM (no result: L3MBTL1 block)
CC(=O)OCC1OC(n2cnc3c(=O)[nH]cnc32)C(OC(C)=O)C1OC(C)=O (centres undefined)	none (no result: BAZ2B inh, G9a inh, L3MBTL1 block, JMJD2A Tudor inh, HP1b binding inh)
COc1ccc(C)cc1NC(=O)CN1CCN(S(=O)(=O)c2ccc(Cl)cc2)CC1	G9a inh 14µM
O=C(CSc1nc2c(oc3ccccc32)c(=O)n1-c1ccccc1)Nc1ccccc1F	none (no result: Sfp PPTase inh, L3MBTL1 block)
O=C(NCc1ccccc1CN1CCCCC1)c1ccccc1N1CCCC1=O	JMJD2A Tudor inh inconclusive (no result: Sfp PPTase inh)
Cc1ccc(S(=O)(=O)N2CCC(N3CCC(C)CC3)CC2)cc1	BAZ2B inh inconclusive, G9a inh 25.1µM, JMJD2A Tudor inh 1.58µM, HP1b binding inh inconclusive (no result: L3MBTL1 block)
CC(C)C[C@@H](CNCC(=O)[C@H](C)NC(=O)c1[nH]cnc1C(=O)N[C@H](CN)CC(C)C)NC(=O)c1nc[nH]c1C(=O)N[C@@H](C)C(=O)O	JMJD2A Tudor inh 56µM (no result: Sfp PPTase inh, BAZ2B inh, G9a inh, L3MBTL1 block)
COc1ccc(C2C3=C(CC(C)(C)CC3=O)N(CC(=O)O)C3=C2C(=O)CC(C)(C)C3)cc1OC	G9a inh 71µM
CCOC(=O)N1CCN(C(=S)NC(=O)c2ccc(F)c(F)c2)CC1	G9a inh 44.7µM
COc1cccc([C@@H]2Oc3ccc(OC)cc3C[C@H]2OC(=O)NS(=O)(=O)c2ccc(F)cc2)c1	none (no result: BAZ2B inh, G9a inh, L3MBTL1 block, JMJD2A Tudor inh, HP1b binding inh)
Cc1ccc(-n2nc(CO)c(C(=O)NCCC(C)C)n2)cc1C	none (no result: Sfp PPTase inh, L3MBTL1 block)
COc1cccc(C2/C(=C(\O)c3ccc4c(c3)OCCO4)C(=O)C(=O)N2CCCn2ccnc2)c1 (centres undefined)	BAZ2B inh 56µM, G9a inh inconclusive, JMJD2A Tudor inh 63µM (no result: L3MBTL1 block)
COc1ccccc1N1CCN(C(CNS(=O)(=O)c2cccs2)c2cccnc2)CC1 (centres undefined)	G9a inh 50µM
O=C(Nc1nnc(Cc2ccc(Cl)cc2)s1)C1CCN(C(=O)c2ccco2)CC1	none (no result: Sfp PPTase inh, BAZ2B inh, G9a inh, L3MBTL1 block)
COc1ccc(C(NC(C)=O)c2cc(Cl)c3cccnc3c2O)cc1 (centres undefined)	BAZ2B inh inconclusive, JMJD2A Tudor inh inconclusive
O=S1(=O)c2ccccc2N(Cc2ccccc2Cl)c2ccccc21	none (no result: Sfp PPTase inh, L3MBTL1 block)
O=S(=O)(NCCN1CCOCC1)c1ccc(F)c(Cl)c1	JMJD2A Tudor inh 14µM (no result: L3MBTL1 block)
Fc1ccc(NC(=S)Nc2cccc3ccccc23)cc1F	none (no result: L3MBTL1 block)
COc1cc(C(=O)NC2CC(=O)N(c3cccc(F)c3)C2)cc(OC)c1OC (centres undefined)	none (no result: Sfp PPTase inh, L3MBTL1 block)
Cc1ccc(NC(=O)CCNC(=O)c2ccc(Br)cc2)cc1S(=O)(=O)N1CCCCCC1	G9a inh 50µM (no result: Sfp PPTase inh)
Cc1ccc(-c2c(C)n([O-])c3c([n+]2=O)CCCC3)cc1	JMJD2A Tudor inh 56µM (no result: L3MBTL1 block)
CCCCNc1c(-c2ccc(OC)c(Sc3ccc(OC)cc3)c2)nc2ccccn12	BAZ2B inh 40µM, JMJD2A Tudor inh 45µM (no result: Sfp PPTase inh)
CCCCn1c(N)c(N(CC)C(=O)CSCc2ccc(C)cc2)c(=O)[nH]c1=O	none (no result: G9a inh, L3MBTL1 block)
CCCCn1c(C2CC(=O)N(c3ccc(OCC)cc3)C2)nc2ccccc21 (centres undefined)	none (no result: Sfp PPTase inh, L3MBTL1 block)
COc1ccc2nc(N3CCCCC3)c(C#N)cc2c1	Sfp PPTase inh 79µM
Cc1ccc(C(=O)N/C(=C\c2cccs2)C(=O)NCCCn2ccnc2)cc1C	BAZ2B inh 50.1µM, JMJD2A Tudor inh inconclusive
Cc1ccccc1OCC(=O)NCC(=O)OCc1ccc2ccccc2c1	none (no result: Sfp PPTase inh, BAZ2B inh, G9a inh, L3MBTL1 block)
CN1C(=O)C(O)(CC(=O)/C=C/C=C/c2ccccc2)c2ccccc21 (centres undefined)	Sfp PPTase inh inconclusive, BAZ2B inh inconclusive
CCCCC1OC2(C)OC(=N)C1(C#N)C(C#N)(C#N)C2c1ccccc1 (centres undefined)	G9a inh 44.7µM
O=C(Cn1cncn1)c1ccc(Cl)cc1	none (no result: L3MBTL1 block)
O=C(Nc1cccnc1)Nc1cccc(F)c1	none (no result: L3MBTL1 block)
Cc1cc(CN(C)C(=O)c2ccc(OC3CCN(Cc4ccccn4)CC3)cc2)on1	G9a inh 50µM (no result: L3MBTL1 block)
